Data from PubChem BioAssay AID1159580 (chemical genetic matrix, 2015).
Screen size: about 5,500 compounds; about 2,000 (36%) were called active. Not shown: some 18% with an inconclusive outcome. No stated cut-off is given here; in the data, active means normalized growth mostly below about 0.91 (no sharp cut-off); inconclusive means no clear call, values can overlap the other calls; inactive means mostly above about 0.92. The list shows a part of the results.

Assay: chemical genetic growth profiling, strain panel (AID 1159580);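 further: tested at 20 µM; growth read once vehicle control cultures reached saturation at 30 °C; 1 = growth at the plate median or of vehicle wells; lower values mean less growth of the strain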
Settings: S. cerevisiae deletion strains, growth OD
[1] = locus YHR030C, strain SLT2, active compounds read low
[2] = locus YJL095W, strain BCK1, active compounds read low

Measured: normalized growth

O=C(O)c1cc(=O)c2ccccc2o1
inactive: locus YAL021C, strain ccr4, active compounds read low 1.01 | locus YAL026C, strain drs2, active compounds read low 0.984 | locus YAL030W, strain snc1, active compounds read low 0.971 | locus YBL061C, strain skt5, active compounds read low 0.974 | locus YBR009C, strain hhf1, active compounds read low 0.989 | locus YBR023C, strain chs3, active compounds read low 0.982 | locus YBR171W, strain sec66, active compounds read low 0.965 | locus YBR231C, strain swc5, active compounds read low 0.982 | locus YBR279W, strain paf1, active compounds read low 0.981 | locus YCL011C, strain gbp2, active compounds read low 0.988 | locus YCL016C, strain dcc1, active compounds read low 0.995 | locus YCL061C, strain MRC1, active compounds read low 0.979 | locus YCL069W, strain vba3, active compounds read low 0.99 | locus YCR088W, strain abp1, active compounds read low 0.973 | locus YDL005C, strain med2, active compounds read low 0.967 | locus YDL040C, strain nat1, active compounds read low 0.98 | locus YDR001C, strain nth1, active compounds read low 0.972 | locus YDR069C, strain doa4, active compounds read low 0.966 | locus YDR137W, strain rgp1, active compounds read low 0.971 | locus YDR159W, strain sac3, active compounds read low 1 | locus YDR195W, strain ref2 0.916 | locus YDR297W, strain sur2, active compounds read low 0.983 | locus YDR334W, strain swr1, active compounds read low 0.976 | locus YDR335W, strain msn5, active compounds read low 0.986 | locus YDR392W, strain spt3, active compounds read low 1.02 | locus YEL003W, strain gim4, active compounds read low 0.983 | locus YEL037C, strain rad23, active compounds read low 0.973 | locus YEL061C, strain CIN8 (second series), active compounds read low 0.97 | locus YER015W, strain faa2, active compounds read low 0.99 | locus YER016W, strain bim1, active compounds read low 0.984 | locus YER111C, strain swi4, active compounds read low 0.972 | locus YER155C, strain BEM2 (second series), active compounds read low 0.936 | locus YFR010W, strain ubp6, active compounds read low 0.976 | locus YGL167C, strain pmr1, active compounds read low 0.973 | locus YGL173C, strain kem1, active compounds read low 0.975 | locus YGL227W, strain vid30, active compounds read low 0.968 | locus YGL240W, strain doc1, active compounds read low 0.96 | locus YGL253W, strain hxk2, active compounds read low 0.992 | locus YHR013C, strain ard1, active compounds read low 0.978 | locus YHR027C, strain rpn1, active compounds read low 0.977 | [1] 1.03 | locus YHR079C, strain IRE1, active compounds read low 1.02 | locus YHR142W, strain chs7, active compounds read low 0.983 | locus YJL092W, strain hpr5, active compounds read low 0.98 | locus YJL095W, strain BCK1 (second series), active compounds read low 0.97 | [2] 1.03 | locus YJL115W, strain asf1, active compounds read low 0.979 | locus YJL129C, strain trk1, active compounds read low 0.95 | locus YJL154C, strain vps35, active compounds read low 0.952 | locus YJL164C, strain tpk1, active compounds read low 0.98 | locus YJL166W, strain qcr8, active compounds read low 0.97 | locus YJR066W, strain TOR1, active compounds read low 0.956 | locus YKL160W, strain elf1, active compounds read low 0.987 | locus YKR026C, strain gcn3, active compounds read low 0.971 | locus YKR091W, strain srl3, active compounds read low 0.972 | locus YLL001W, strain dnm1, active compounds read low 0.957 | locus YLL026W, active compounds read low 0.969 | locus YLL041C, strain sdh2, active compounds read low 0.972 | locus YLR027C, strain aat2, active compounds read low 0.979 | locus YLR113W, strain HOG1, active compounds read low 1.05 | locus YLR221C, strain rsa3, active compounds read low 1 | locus YLR258W, strain gsy2, active compounds read low 0.985 | locus YLR262C, strain YPT6 (second series), active compounds read low 0.986 | locus YLR320W, strain mms22, active compounds read low 0.991 | locus YLR342W, strain FKS1, active compounds read low 0.983 | locus YLR357W, strain rsc2, active compounds read low 0.975 | locus YLR370C, strain arc18, active compounds read low 0.974 | locus YLR384C, strain iki3, active compounds read low 0.976 | locus YML120C, strain ndi1, active compounds read low 0.958 | locus YMR058W, strain fet3, active compounds read low 0.984 | locus YMR125W, strain sto1, active compounds read low 0.95 | locus YMR129W, active compounds read low 0.981 | locus YMR205C, strain PFK2, active compounds read low 0.969 | locus YMR231W, strain pep5, active compounds read low 0.949 | locus YNL071W, strain lat1, active compounds read low 0.988 | locus YNL183C, strain NPR1, active compounds read low 0.949 | locus YNL209W, strain ssb2, active compounds read low 1.03 | locus YNL248C, strain rpa49, active compounds read low 0.968 | locus YNL322C, strain KRE1 (second series), active compounds read low 0.953 | locus YNR049C, strain mso1, active compounds read low 0.982 | locus YOR001W, strain rrp6, active compounds read low 0.983 | locus YOR070C, strain gyp1, active compounds read low 0.985 | locus YOR080W, strain dia2, active compounds read low 0.971 | locus YOR083W, strain WHI5, active compounds read low 0.982 | locus YOR106W, strain vam3, active compounds read low 0.972 | locus YOR231W, strain MKK1, active compounds read low 1.07 | locus YOR265W, strain rbl2, active compounds read low 0.976 | locus YOR270C, strain vph1, active compounds read low 0.962 | locus YOR290C, strain snf2, active compounds read low 1 | locus YPL051W, strain arl3, active compounds read low 0.983 | locus YPL078C, strain atp4, active compounds read low 0.975 | locus YPL106C, strain sse1, active compounds read low 0.988 | locus YPL240C, strain hsp82, active compounds read low 0.994 | locus YPL256C, strain CLN2, active compounds read low 1.03

O=c1c2ccccc2oc2ccc(O)cc12
active: locus YCL029C, strain bik1, active compounds read low 0.865 | locus YDL035C, strain GPR1, active compounds read low 0.814 | locus YDL074C, strain BRE1, active compounds read low 0.737 | locus YDL101C, strain DUN1, active compounds read low 0.791 | locus YDL134C, strain PPH21, active compounds read low 0.759 | locus YDL185W, strain tfp1, active compounds read low 0.901 | locus YDL192W, strain arf1, active compounds read low 0.864 | locus YDR162C, strain NBP2, active compounds read low 0.368 | locus YDR318W, strain mcm21, active compounds read low 0.896 | locus YDR502C, strain sam2, active compounds read low 0.895 | locus YEL061C, strain CIN8, active compounds read low 0.863 | locus YGL086W, strain mad1, active compounds read low 0.854 | locus YGL248W, strain PDE1, active compounds read low 0.811 | locus YGR078C, strain PAC10, active compounds read low 0.736 | locus YGR135W, strain pre9, active compounds read low 0.856 | [1] 0.738 | locus YHR129C, strain ARP1, active compounds read low 0.889 | locus YIL066C, strain RNR3, active compounds read low 0.767 | [2] 0.516 | locus YJL187C, strain SWE1 (second series), active compounds read low 0.828 | locus YKR001C, strain vps1, active compounds read low 0.509 | locus YLR039C, strain RIC1, active compounds read low 0.49 | locus YLR058C, strain SHM2, active compounds read low 0.886 | locus YLR262C, strain YPT6, active compounds read low 0.461 | locus YLR268W, strain sec22, active compounds read low 0.859 | locus YLR330W, strain CHS5, active compounds read low 0.834 | locus YLR371W, strain rom2, active compounds read low 0.894 | locus YLR418C, strain cdc73, active compounds read low 0.786 | locus YML016C, strain PPZ1, active compounds read low 0.915 | locus YML032C, strain rad52, active compounds read low 0.757 | locus YMR223W, strain ubp8, active compounds read low 0.895 | locus YMR263W, strain SAP30, active compounds read low 0.833 | locus YNL233W, strain BNI4, active compounds read low 0.782 | locus YNL271C, strain bni1, active compounds read low 0.915 | locus YNL307C, strain MCK1, active compounds read low 0.63 | locus YNR052C, strain pop2, active compounds read low 0.871 | locus YOL147C, strain pex11, active compounds read low 0.926 | locus YOR069W, strain VPS5, active compounds read low 0.919 | locus YOR184W, strain ser1, active compounds read low 0.746 | locus YPR163C, strain tif3, active compounds read low 0.772
inactive: locus YBR021W, strain FUR4, active compounds read low 1.13 | locus YBR229C, strain ROT2, active compounds read low 0.952 | locus YDR101C, strain arx1, active compounds read low 0.922 | locus YDR388W, active compounds read low 0.937 | locus YER110C, active compounds read low 0.919 | locus YER155C, strain BEM2, active compounds read low 0.978 | locus YER167W, strain BCK2, active compounds read low 0.949 | locus YGL078C, strain dbp3, active compounds read low 0.962 | locus YGR252W, strain gcn5, active compounds read low 0.847 | locus YHR079C, strain IRE1 (second series), active compounds read low 0.961 | locus YHR094C, strain hxt1, active compounds read low 0.977 | locus YHR200W, strain rpn10, active compounds read low 0.956 | locus YIL073C, strain SPO22, active compounds read low 0.815 | locus YIL125W, strain kgd1, active compounds read low 0.962 | locus YIR030C, strain dcg1, active compounds read low 0.933 | locus YJL134W, strain LCB3, active compounds read low 0.941 | locus YJL168C, strain set2, active compounds read low 0.948 | locus YJR043C, strain POL32, active compounds read low 0.981 | locus YKL009W, strain mrt4, active compounds read low 0.939 | locus YKL068W, active compounds read low 1.01 | locus YKL085W, strain MDH1 (second series), active compounds read low 0.976 | locus YKL085W, strain MDH1, active compounds read low 0.976 | locus YLR102C, strain apc9, active compounds read low 0.984 | locus YLR342W, strain FKS1 (second series), active compounds read low 0.918 | locus YML124C, strain tub3, active compounds read low 0.945 | locus YMR078C, strain ctf18, active compounds read low 0.938 | locus YMR307W, strain GAS1, active compounds read low 0.881 | locus YNL067W, strain RPL9B, active compounds read low 0.871 | locus YNL250W, strain rad50, active compounds read low 0.917 | locus YNL298W, strain CLA4, active compounds read low 0.941 | locus YNL322C, strain KRE1, active compounds read low 0.948 | locus YOL012C, strain htz1 1.06 | locus YOR061W, strain CKA2, active compounds read low 0.924 | locus YOR136W, strain idh2, active compounds read low 0.957 | locus YOR144C, strain elg1, active compounds read low 0.943 | locus YOR316C, strain cot1, active compounds read low 0.967 | locus YPL055C, strain LGE1, active compounds read low 0.827 | locus YPL241C, strain CIN2, active compounds read low 0.941 | locus YPR119W, strain clb2, active compounds read low 0.949 | locus YPR141C, strain kar3, active compounds read low 0.965 | locus YPR167C, strain met16, active compounds read low 0.934 | strain wtn01, active compounds read low 0.931
